Experimental data from PubChem BioAssay AID2391 (Southern Research Specialized Biocontainment Screening …, 2010).
The whole screen tested about 310,000 compounds, of which about 410 (0.13%) were called active. Inconclusive results (about 2%) are left out. No rule for the calls is given here. The list is a sample of the results. Measured potencies and affinities stand elsewhere.

Experiment: inhibition of RSV-induced cytopathic effect – HEp-2 cells, primary 10 µM value included (AID 2391)
Details: at 10 µM, stronger effect = higher value

CPE inhibition, inactive:
O=C(CNC(=O)c1ccc(Br)o1)NNC(=O)c1cccc(Cl)c1 -2.18%
O=C1N=c2ccccc2=C1c1sc(NS(=O)(=O)c2ccccc2)nc1O 4.47%
CCOC(=O)N1CCC(N2CCCC(CO)(Cc3ccccc3C)C2)CC1 (stereo unspecified) 0.07%
CC(=O)c1cccc(NC(=O)c2csc3c2CCCCC3)c1 13.4%
N#Cc1ccccc1CSc1ncccc1C(=O)O -0.85%
CCOC(=O)C1=C(NC(=S)NC(=O)c2ccccc2)c2ccccc2CC1(C)C 7.06%
CCOC(=O)C1=C(NC(=S)NC(=O)c2ccccc2)c2ccccc2CC1(C)CC (stereo unspecified) 43.2%
CCOc1cc(/C=C2\SC(=NC)N(C)C2=O)c(Br)cc1OC(C)=O 1.71%
Cc1cccc(C)c1OCc1n[nH]c(=S)o1 0.21%
Cc1ccc2c(c1)COc1c3ccc(C(=O)N[C@@H](CO)C(C)C)cc3nn1-2 15%
Cc1ccc2c(c1)COc1c3ccc(C(=O)NC(C)C)cc3nn1-2 16.2%
CCN(CC)CCN(Cc1cc2cc3c(cc2[nH]c1=O)OCO3)C(=S)NCc1ccco1 -1.07%
CCOC(=O)CN1C(=O)N[C@@H](c2cccc(F)c2)C(C(=O)OC)=C1C 9.26%
CCOC(=O)CN1C(=O)N[C@@H](c2ccccc2)C(C(C)=O)=C1C 2.81%
OC(CNC1CCCC1)COc1ccc(Cl)cc1 (stereo unspecified) -0.21%
COc1ccc(OC)c(CN2CCC(CO)(CCOc3ccccc3)CC2)c1 -2.58%
O=C(Nc1nc2c(s1)CCCC2)c1cccc(S(=O)(=O)N2CCCc3ccccc32)c1 7.22%
O=C(Nc1nc2c(s1)CCCC2)c1ccc(S(=O)(=O)N2CCCc3ccccc32)cc1 1.63%
O=C(CCCc1cccs1)Nc1nc2c(s1)CCCC2 1.81%
O=C(Nc1nc2c(s1)CCCC2)c1cccs1 14.3%
O=C(COc1ccccc1)Nc1nc2c(s1)CCCC2 14%
COc1ccc(OCC(=O)Nc2nc3c(s2)CCCC3)cc1 6.78%
COC(=O)c1ccc(C(C(=O)NC2CCCCC2)N(Cc2ccc(F)cc2)C(=O)Cc2cccs2)cc1 (stereo unspecified) 7.57%
CC(=O)OCCNC(=O)Cn1cnc2c1c(=O)n(C)c(=O)n2C 0.79%
COc1ccc(C2CC(C(F)(F)F)n3nc(C(N)=O)c(Cl)c3N2)cc1OC (stereo unspecified) 3.38%
CC1CCN(CC(=O)Nc2ccc(S(=O)(=O)N3CCCCC3)cc2)CC1 -0.34%
